Experimental data published in PubChem BioAssay (NCI).
About 83,000 compounds went through this panel and 20% of them were active in at least one assay; those are over-represented in the sample as a whole.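 For each line, cells grew in 96-well plates with the test compound present at a single concentration for 48 hours.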 Active and inactive are the calls of the source. The calls were made as follows: active = growth percent below 10; inactive = the rest.

How the values were obtained:
Experiment in all cases: NCI-60 one-dose screen, 48 h (100 = growth as untreated, 0 = no growth, -100 = all killed)
Conditions in all cases: 10 µM unless noted
NCI-H23 lung = test system: NCI-H23 lung
NCI-H226 lung = test system: NCI-H226 lung
NCI-H322M lung = test system: NCI-H322M lung
HOP-62 NSCLC = test system: HOP-62 NSCLC
NCI-H460 lung = test system: NCI-H460 lung
HOP-92 NSCLC = test system: HOP-92 NSCLC
NCI-H522 lung = test system: NCI-H522 lung
A549/ATCC NSCLC = test system: A549/ATCC NSCLC
786-0 renal = test system: 786-0 renal
COLO 205 colon = test system: COLO 205 colon

Measured: growth

COc1ccc(C2=C/C(=C\c3ccc(Cl)cc3)C(=O)N2/N=C/c2ccc(Cl)cc2)cc1
inactive: NCI-H23 lung 103% | NCI-H226 lung 93.1% | NCI-H322M lung 89.7% | HOP-62 NSCLC 97.8% | NCI-H460 lung 106% | HOP-92 NSCLC 72.8% | NCI-H522 lung 73.9% | A549/ATCC NSCLC 80.7% | 786-0 renal 103% | COLO 205 colon 96.9%

Cc1ccc(-c2cc(C(=O)N3N=C(c4ccc(N)cc4)CC3c3ccc(Cl)cc3)c3ccccc3n2)cc1 (stereo not given)
inactive: NCI-H23 lung 49.4% | NCI-H226 lung 72.1% | NCI-H322M lung 48.3% | HOP-62 NSCLC 33.9% | NCI-H460 lung 12.9% | HOP-92 NSCLC 41.2% | A549/ATCC NSCLC 21.4% | 786-0 renal 24.3%
active: NCI-H522 lung -2.26% | COLO 205 colon 2.01%

CCCCCCCCn1ccc2cc(NC(=O)Cn3cc(CN4CCN(CC)CC4)nn3)ccc21
inactive: NCI-H23 lung 105% | NCI-H226 lung 98.3% | NCI-H322M lung 78.3% | HOP-62 NSCLC 89.8% | NCI-H460 lung 13.8% | HOP-92 NSCLC 54.7% | NCI-H522 lung 86.9% | A549/ATCC NSCLC 64% | 786-0 renal 57.9%
active: COLO 205 colon -70.2%

CS(=O)(=O)Nc1cncc(-c2ccc3ncnc(Nc4ccc(F)c(Cl)c4)c3c2)c1
active: HOP-92 NSCLC -4.23% | NCI-H522 lung 8.87%
inactive: NCI-H23 lung 33.1% | NCI-H226 lung 55.7% | NCI-H322M lung 10.5% | HOP-62 NSCLC 40.1% | NCI-H460 lung 61.9% | A549/ATCC NSCLC 43.1% | 786-0 renal 62% | COLO 205 colon 32.5%

COc1cc(C(=O)/C=C/c2c(-c3cccs3)nc3ccccn23)cc(OC)c1OC
inactive: NCI-H23 lung 14.1% | NCI-H226 lung 24.8% | HOP-62 NSCLC 16.3% | A549/ATCC NSCLC 13.7%
active: NCI-H322M lung -2.37% | NCI-H460 lung -48.1% | HOP-92 NSCLC -1.12% | NCI-H522 lung 1.24% | 786-0 renal 0.465% | COLO 205 colon 2.79%

CN1CCN(CCOc2ccc(-c3cnc4c(-c5ccc(C(F)(F)F)cc5)cnn4c3)cc2)CC1
inactive: NCI-H23 lung 48.5% | NCI-H226 lung 87.8% | NCI-H322M lung 64.3% | HOP-62 NSCLC 37.5% | HOP-92 NSCLC 40.4% | NCI-H522 lung 44.4%
active: NCI-H460 lung -50.3% | A549/ATCC NSCLC -41.1% | 786-0 renal -57.3% | COLO 205 colon -55.7%

O=C(CN1C(=O)/C(=C/c2ccco2)SC1=S)NCCc1c[nH]c2ccc(F)cc12
inactive: NCI-H23 lung 94.7% | NCI-H226 lung 92.4% | NCI-H322M lung 102% | HOP-62 NSCLC 117% | NCI-H460 lung 103% | HOP-92 NSCLC 102% | NCI-H522 lung 82.5% | A549/ATCC NSCLC 102% | 786-0 renal 104% | COLO 205 colon 115%

COC(=O)C1=C(C(=O)Nc2cccnc2)C2OC1(C(Cc1ccccc1)Oc1ccccc1)C1OC21 (stereo not given)
inactive: NCI-H23 lung 95.9% | NCI-H226 lung 88.4% | NCI-H322M lung 98.4% | HOP-62 NSCLC 93% | NCI-H460 lung 103% | A549/ATCC NSCLC 88.8% | 786-0 renal 49.7%
active: HOP-92 NSCLC -74.2% | NCI-H522 lung -48% | COLO 205 colon -46.9%

O=c1ccc2nc(C(F)(F)F)nn(-c3ccccc3)c-2c1
inactive: NCI-H23 lung 67.7% | NCI-H226 lung 77.7% | NCI-H322M lung 99.8% | HOP-62 NSCLC 69% | NCI-H460 lung 97.3% | HOP-92 NSCLC 35.2% | A549/ATCC NSCLC 93% | 786-0 renal 22.2%
active: NCI-H522 lung -56% | COLO 205 colon -70.7%

C[C@@H]1O[C@@H](O[C@@H]2C[C@H](c3ccc4c(c3O)C(=O)C3=C(C4=O)[C@@]4(O)C(=O)C[C@](C)(O)C[C@@]4(O)C=C3)O[C@H](C)[C@H]2O)C[C@H](O)[C@@H]1O
inactive: NCI-H23 lung 93.2% | NCI-H226 lung 101% | NCI-H322M lung 108% | HOP-62 NSCLC 107% | NCI-H460 lung 98.5% | HOP-92 NSCLC 120% | NCI-H522 lung 82.8% | A549/ATCC NSCLC 94.7% | 786-0 renal 101% | COLO 205 colon 96.9%

CC(C)CN1CC(C(=O)Nc2ccc3c(c2)-c2ccccc2C3)CC1=O (stereo not given)
inactive: NCI-H23 lung 81% [50 µM] | NCI-H226 lung 64.9% [50 µM] | NCI-H322M lung 69.6% [50 µM] | HOP-62 NSCLC 50.7% [50 µM] | NCI-H460 lung 81.8% [50 µM] | HOP-92 NSCLC 58.5% [50 µM] | NCI-H522 lung 51.3% [50 µM] | A549/ATCC NSCLC 78.7% [50 µM] | 786-0 renal 70.7% [50 µM] | COLO 205 colon 87.7% [50 µM]

O=C(Nc1ccc(F)cc1)Nc1ccccc1CNc1nc(Nc2ccc(OCCN3CCCC3)cc2)ncc1Cl
active: NCI-H460 lung 9.85% | 786-0 renal -16.3% | COLO 205 colon 0.109%
inactive: NCI-H23 lung 60.8% | NCI-H226 lung 99.1% | NCI-H322M lung 89.1% | HOP-62 NSCLC 51.3% | HOP-92 NSCLC 52.2% | NCI-H522 lung 37% | A549/ATCC NSCLC 38.2%

COc1ccccc1-n1c(-c2cc(O)ccc2C)cn2c3c(=O)[nH]c(=O)n(C)c3nc12
active: HOP-92 NSCLC -1.51%
inactive: NCI-H23 lung 90.6% | NCI-H226 lung 107% | NCI-H322M lung 36% | HOP-62 NSCLC 68.2% | NCI-H460 lung 91.6% | NCI-H522 lung 44.5% | A549/ATCC NSCLC 66.3% | 786-0 renal 52.8% | COLO 205 colon 84.2%

CSCCC(NC(=O)c1ccccc1)C(=O)N/N=C1\S/C(=C/c2ccc(Cl)cc2)C(=O)N1C (stereo not given)
inactive: NCI-H23 lung 90% | NCI-H226 lung 86.9% | NCI-H322M lung 90.4% | HOP-62 NSCLC 33.9% | NCI-H460 lung 95.9% | HOP-92 NSCLC 70.8% | NCI-H522 lung 80.7% | A549/ATCC NSCLC 79.9% | 786-0 renal 91.4% | COLO 205 colon 101%

O=C(Cn1nnc([N+](=O)[O-])n1)c1ccccc1
inactive: NCI-H23 lung 96.5% | NCI-H226 lung 112% | NCI-H322M lung 101% | HOP-62 NSCLC 94.8% | NCI-H460 lung 93.2% | HOP-92 NSCLC 63.6% | NCI-H522 lung 86.9% | A549/ATCC NSCLC 87% | 786-0 renal 102% | COLO 205 colon 100%

CC1=NN(c2ccc(Cl)cc2)CC1(C)N=O (stereo not given)
inactive: NCI-H23 lung 88.4% | NCI-H226 lung 76.9% | NCI-H322M lung 99.9% | HOP-62 NSCLC 95.8% | NCI-H460 lung 95.9% | HOP-92 NSCLC 83.3% | NCI-H522 lung 44.5% | A549/ATCC NSCLC 99.9% | 786-0 renal 73.1% | COLO 205 colon 67.3%

Cc1ccc2nc(Cl)c(Cn3nnnc3SCc3ccccc3)cc2c1
inactive: NCI-H23 lung 91.8% | NCI-H226 lung 79.6% | NCI-H322M lung 105% | HOP-62 NSCLC 86% | NCI-H460 lung 98.4% | HOP-92 NSCLC 70.6% | NCI-H522 lung 77.5% | A549/ATCC NSCLC 92.5% | 786-0 renal 95% | COLO 205 colon 110%

CCN(CC)c1ccc(N2C(=O)/C(=C/c3cccs3)SC2=S)cc1
inactive: NCI-H23 lung 94.8% | NCI-H226 lung 93.7% | NCI-H322M lung 91.7% | HOP-62 NSCLC 106% | NCI-H460 lung 97.8% | NCI-H522 lung 82.9% | A549/ATCC NSCLC 92% | 786-0 renal 95.6% | COLO 205 colon 101%
active: HOP-92 NSCLC 6.63%

CN(C)Cc1ccc(C(=O)Nc2ccc3ncnc(Nc4ccc(Oc5cccc(F)c5)c(Cl)c4)c3c2)cc1
inactive: NCI-H23 lung 49.5% | NCI-H226 lung 80.2% | HOP-62 NSCLC 45.1% | HOP-92 NSCLC 36.2%
active: NCI-H322M lung 4.65% | NCI-H460 lung -74.3% | NCI-H522 lung -29.6% | A549/ATCC NSCLC 8.26% | 786-0 renal -84.9% | COLO 205 colon -53.3%

COc1cc2c3c(n(CCCCNCCCn4c5c(c6cc(OC)c(OC)cc6c4=O)C(=O)c4cc6c(cc4-5)OCO6)c(=O)c2cc1OC)-c1cc2c(cc1C3=O)OCO2
inactive: NCI-H23 lung 95.3% | NCI-H226 lung 106% | NCI-H322M lung 90.5% | HOP-62 NSCLC 90.5% | NCI-H460 lung 106% | HOP-92 NSCLC 87% | NCI-H522 lung 86.8% | A549/ATCC NSCLC 90.3% | 786-0 renal 109% | COLO 205 colon 103%

O=C(/C=C/c1ccc(Br)cc1)c1ccc(-n2cc(CN3CCN(c4cc5c(cc4F)c(=O)c(C(=O)O)cn5C4CC4)CC3)nn2)cc1
inactive: NCI-H23 lung 85.4% | NCI-H226 lung 84.5% | NCI-H322M lung 87.1% | HOP-62 NSCLC 87.4% | NCI-H460 lung 85.8% | HOP-92 NSCLC 84.6% | NCI-H522 lung 78.3% | A549/ATCC NSCLC 87.3% | 786-0 renal 76.7% | COLO 205 colon 107%

CC(C)CCC[C@@H](C)C1CCC2C3CCC4=C/C(=N/OCCN(C)C)CC[C@]4(C)C3CC[C@@]21C (stereo not given in full)
inactive: NCI-H23 lung 84.7% | NCI-H226 lung 95.8% | NCI-H322M lung 79.9% | HOP-62 NSCLC 80.5% | NCI-H460 lung 98.5% | HOP-92 NSCLC 50% | NCI-H522 lung 66.3% | A549/ATCC NSCLC 77.7% | 786-0 renal 76% | COLO 205 colon 98%

CCCCNC1=C(OCC)C(=O)c2ccccc2C1=O
inactive: NCI-H23 lung 83.5% | NCI-H226 lung 105% | NCI-H322M lung 103% | HOP-62 NSCLC 125% | NCI-H460 lung 92.6% | HOP-92 NSCLC 74.5% | NCI-H522 lung 98.4% | A549/ATCC NSCLC 99.2% | 786-0 renal 94.8% | COLO 205 colon 116%

S=c1[nH]c2cc(Cl)ccc2o1
inactive: NCI-H23 lung 104% | NCI-H226 lung 104% | NCI-H322M lung 107% | HOP-62 NSCLC 102% | NCI-H460 lung 100% | HOP-92 NSCLC 82.6% | NCI-H522 lung 102% | A549/ATCC NSCLC 118% | 786-0 renal 92.7% | COLO 205 colon 110%

Cc1ccc(/C=C/C(=O)c2ccc(NC(=O)CSc3nc4c([nH]3)c(=O)n(C)c(=O)n4C)cc2)c(C)c1
active: HOP-92 NSCLC -35.2%
inactive: NCI-H23 lung 57.9% | NCI-H226 lung 47.2% | NCI-H322M lung 71.3% | HOP-62 NSCLC 20.4% | NCI-H460 lung 24.5% | NCI-H522 lung 32.5% | A549/ATCC NSCLC 33.6% | 786-0 renal 36% | COLO 205 colon 84.8%

Cc1[nH]c(/C=C/C(=O)c2ccc(C(F)(F)F)c(F)c2)c(C)c1C(=O)NCC(C)C
inactive: NCI-H23 lung 101% | NCI-H226 lung 98.2% | NCI-H322M lung 101% | HOP-62 NSCLC 87.7% | NCI-H460 lung 101% | HOP-92 NSCLC 108% | NCI-H522 lung 99.4% | A549/ATCC NSCLC 95.4% | 786-0 renal 103% | COLO 205 colon 113%
